# The supplement of paper PMC6555819
# Test system: PPARa:RXRa (NR concentration 270 nM, RXRa partner concentration 90 nM)
# Assay: PBM binding z-score (relative to random genomic background probes); higher = stronger binding; sequences stand for … in GC…GCGATTGACAGCGTAGAATGAAGG
# How it was run: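 Ligand-free nuclear receptor dimers were bound for 1 h to custom Agilent 4×180K protein-binding microarrays. Detection used antibodies against each partner (one per run). Binding z-scores rest on regression-normalized fluorescence, with random background probes as the reference.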
row,Sequence,PBM binding z-score
1,CGTCCAAGGTCAAGGTCGGTGAAAGAGACTCGAA,5.85
2,TCTTGTAGATCAATAGAGGTTCAGAAAGTGCGCT,0.663
3,CCTACTGGGCCAACGTCATTGATCAGTCAAAGCA,0.419
4,AGAACGAGGGCACGCAGAGTTGATAGCAGAGTAG,2.54
5,GCCTATAGGTAATACAAGGTGAAAGTCCGATTGT,1.28
6,TAGCCTAGGTCATTGGGCGAGTATAGTACGCATC,3.51
7,ACAGACAGGTGAGTGAAGGTAACTAAGCTGGACG,0.107
8,TTACCAAGTTGAGCTGAGGTCGTTGATCCAACTC,1.03
9,TGAGTGAGGTTAAAGATCAGGGAACGTGGCGTCG,4.05
10,CCTCGGAGGACTGAAGGTCAGAGCTGTCCGCTTT,1.46
11,CCTACTGGGCCACGGTCATTGATCAGTCAAAGCA,1.3
12,GGAACGAGGACATTCGAGTTGATAGCATGGCGAT,-0.304
13,CTACCAAGGAGAACAAGGTCGTTGATTACTATTC,0.978
14,TCGAGTAGGTTGGGGGCATTCAGAATGGCGTCGA,2.48
15,CCAGATAGGTGAAAGGTAACTCAGTCTGGTACGC,4.2
16,ACTCGGAGGACAAAGGCCAGAGCTACGCCAGTGA,0.196
17,CAAACTAGGTCAAGTTCAAAGTCGGTTTGTGCCA,5.81
18,GTACCAAGGTGGATAGGTCGTTGATGAGTAGGCG,0.372
19,TCTGCTCGGTCAGTTGGTCAGCTAACGAGCTGCC,-0.00259
20,CATACAGTGTCAGCTAGGCCAGAGTAGGGACGGC,-0.3
21,CGTCCAAGGACAAAGGTCAGTGAAGAGATGACGG,4.56
22,TCTATTACTTGATTAGGGCAACCGAAACAGCGGA,0.975
